Data: PubChem BioAssay (NCATS)
Records with an inconclusive call do not appear. Calls of active or inactive are those of the source. Unless noted, calls follow the shape of the dose curve; as a rule, active = well fitted curve in the direction sought with a large enough effect; inconclusive = small, poorly fitted or top-dose-only effect, or another doubt; inactive = no such curve, though single readings can be large; an effect the other way counts as inactive or inconclusive.

Columns and labels:
[1] = molecular target: Glucocorticoid receptor (Homo sapiens) (UniProt P04150); assay: GR-GFP Redistribution (AID 450;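 active = compounds whose dose series gives a full or clear partial fitted curve of increased nuclear translocation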; also: potency is read from the fitted curve at half-maximal effect); settings: U2OS GR-GFP nuclear translocation, laser cytometry, 2 h
Sequence of Glucocorticoid receptor (Homo sapiens) (P04150 whole entry, looked up, the tested form may be a part): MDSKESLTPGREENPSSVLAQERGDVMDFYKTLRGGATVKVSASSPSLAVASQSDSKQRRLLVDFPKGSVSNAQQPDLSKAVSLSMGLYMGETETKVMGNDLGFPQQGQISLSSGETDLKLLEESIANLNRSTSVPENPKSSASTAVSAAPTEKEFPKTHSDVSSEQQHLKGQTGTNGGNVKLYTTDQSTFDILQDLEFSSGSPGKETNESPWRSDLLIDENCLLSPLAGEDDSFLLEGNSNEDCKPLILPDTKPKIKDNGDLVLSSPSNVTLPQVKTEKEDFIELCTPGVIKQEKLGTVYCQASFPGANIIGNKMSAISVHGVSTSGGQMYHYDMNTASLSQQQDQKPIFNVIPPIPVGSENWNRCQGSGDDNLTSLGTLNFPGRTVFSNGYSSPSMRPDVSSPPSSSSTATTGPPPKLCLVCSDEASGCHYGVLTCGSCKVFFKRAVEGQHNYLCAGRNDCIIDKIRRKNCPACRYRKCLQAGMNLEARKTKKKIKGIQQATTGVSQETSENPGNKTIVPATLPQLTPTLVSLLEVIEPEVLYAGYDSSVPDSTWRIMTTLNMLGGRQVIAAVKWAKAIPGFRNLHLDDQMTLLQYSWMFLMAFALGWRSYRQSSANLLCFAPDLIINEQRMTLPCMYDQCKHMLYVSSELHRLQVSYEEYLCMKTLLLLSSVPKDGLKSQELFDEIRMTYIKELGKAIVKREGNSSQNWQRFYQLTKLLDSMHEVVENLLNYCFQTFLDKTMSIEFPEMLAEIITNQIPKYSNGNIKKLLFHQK

[2] = molecular target: Glucocorticoid receptor (Homo sapiens) (UniProt P04150); assay: GR-EFC Redistribution (AID 451; calls by dose curve; also: potency is read from the fitted curve at half-maximal effect); settings: CHO-K1 GR-EFC translocation, beta-gal luminescence, 2 h
Outline: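 Translocation of GR-ED fusion to nuclear EA restores b-gal, read by luminescence after 1 h room-temperature detection. Engineered CHO-K1 biosensor cells, 1,000/well, exposed 2 h at 37 C to titrations up to 46 uM final.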

[3] = system: Zika virus NS2B-NS3 protease; assay: Primary screen GU AMC qHTS for Zika virus inhibitors (AID 1347154); settings: Zika NS2B-NS3 unlinked protease, AMC fluorogenic substrate; series mostly up to 54.1 µM; also: nearly all actives have a fitted effect of over 70% in size
Outline: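 Fluorogenic AMC-substrate cleavage by noncovalent NS2B-NS3 protease complex (25 nM, pH 8.0 Tris buffer with Tween 20) followed for 15 minutes at room temperature (~20% conversion). Percent inhibition from ex340/em450 signal change, fitted by 4-parameter Hill equation.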

[4] = Primary qHTS for small molecule stabilizers of the endoplasmic reticulum resident proteome: Secreted ER Calcium Modulated Protein (SERCaMP) assay (AID 1508630); settings: SH-SY5Y GLuc-SERCaMP (Gaussia luciferase released on ER calcium loss) secretion, thapsigargin, luminescence; series mostly up to 38.4 µM
Outline: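 The SH-SY5Y reporter protocol was run at 3 concentrations up to 38.3 uM (primary) or 11 concentrations (follow-up): 16 h compound, 100 nM thapsigargin for 4 h, then extracellular luciferase luminescence.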

[5] = molecular target: Mitogen-activated protein kinase 10 (Mus musculus) (UniProt Q61831); assay: JNK3 AlphaScreen Assay (AID 530; active = well fitted curve in either direction with a large enough effect, not every such curve was filed as active;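 also: kinase came from lysate of stimulated human HepG2 cells; signal reports phosphorylation of biotinylated GST-cJun 1-79 at Ser73 with 10 µM ATP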); settings: JNK3 lysate, c-Jun phosphorylation; series mostly up to 57.1 µM
Outline: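 qHTS titrations with 15 min compound pre-incubation before adding ATP (10 uM final). Read-out: AlphaScreen of Ser73-phosphorylated biotin-GST-cJun using HepG2 lysate JNK3 activated by IL-1β and TNFα.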

[6] = molecular target: 3',5'-cyclic-AMP phosphodiesterase 4B (Homo sapiens) (UniProt Q07343); assay: qHTS Assay for Inhibitors of PDE-IV (AID 607; active = well fitted activation curve with a large enough effect in the main read-out, with a control signal flat, not every such curve was filed as active); settings: HEK293 ACTOne CNG channel cells, membrane potential fluorescence; series mostly up to 22.9 µM
Sequence of 3',5'-cyclic-AMP phosphodiesterase 4B (Homo sapiens) (Q07343 whole entry, looked up): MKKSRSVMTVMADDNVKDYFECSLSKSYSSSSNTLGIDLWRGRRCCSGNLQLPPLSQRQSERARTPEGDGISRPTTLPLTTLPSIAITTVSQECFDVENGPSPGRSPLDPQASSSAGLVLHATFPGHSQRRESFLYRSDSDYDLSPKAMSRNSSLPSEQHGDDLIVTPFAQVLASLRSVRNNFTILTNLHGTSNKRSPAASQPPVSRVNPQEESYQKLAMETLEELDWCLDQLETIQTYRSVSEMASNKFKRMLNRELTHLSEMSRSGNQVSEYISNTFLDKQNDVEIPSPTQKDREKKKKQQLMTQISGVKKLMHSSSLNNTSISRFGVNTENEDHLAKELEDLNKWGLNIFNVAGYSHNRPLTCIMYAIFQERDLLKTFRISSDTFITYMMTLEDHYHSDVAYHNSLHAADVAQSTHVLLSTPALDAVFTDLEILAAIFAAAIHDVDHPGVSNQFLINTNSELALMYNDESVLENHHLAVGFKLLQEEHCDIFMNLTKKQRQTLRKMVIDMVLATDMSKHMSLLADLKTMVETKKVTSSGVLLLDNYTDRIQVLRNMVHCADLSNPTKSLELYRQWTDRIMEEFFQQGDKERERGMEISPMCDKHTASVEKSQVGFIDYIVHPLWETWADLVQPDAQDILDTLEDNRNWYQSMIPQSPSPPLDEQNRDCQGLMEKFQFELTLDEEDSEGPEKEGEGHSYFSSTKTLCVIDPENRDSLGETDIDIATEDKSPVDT
Outline: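 ACTOne HEK293 cells carry a modified cAMP-gated CNG channel and express endogenous PDE4; plated 1000 cells/well, compounds up to 22.9 uM final. Membrane-potential dye fluorescence (ex 535/em 590) was read; parental cells received 10 uM forskolin + 100 uM RO 20-1724.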

[7] = molecular target: DNA dC->dU-editing enzyme APOBEC-3G (Homo sapiens) (UniProt Q9HC16); assay: qHTS for inhibitors of Vif-A3G interactions: Validation (AID 588379); settings: Vif-A3G protein interaction assay; series mostly up to 46.1 µM
Sequence of DNA dC->dU-editing enzyme APOBEC-3G (Homo sapiens) (Q9HC16 whole entry, looked up): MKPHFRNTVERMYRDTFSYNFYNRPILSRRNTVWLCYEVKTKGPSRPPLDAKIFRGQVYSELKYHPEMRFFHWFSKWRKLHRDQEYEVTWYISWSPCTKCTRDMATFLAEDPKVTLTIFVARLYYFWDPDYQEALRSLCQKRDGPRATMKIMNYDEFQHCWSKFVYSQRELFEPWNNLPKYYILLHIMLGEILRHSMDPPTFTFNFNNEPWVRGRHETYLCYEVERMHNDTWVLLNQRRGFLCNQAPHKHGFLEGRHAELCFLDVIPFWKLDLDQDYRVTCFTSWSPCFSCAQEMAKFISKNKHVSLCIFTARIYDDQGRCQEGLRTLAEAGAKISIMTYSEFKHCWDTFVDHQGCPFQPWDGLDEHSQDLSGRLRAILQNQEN
Outline: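 Yellow fluorescence (Ex 488, Em 500-530) of Vif-coexpressing HeLa A3G-eYFP cells, scanned by Acumen cytometer, reports blocked A3G degradation. Cells plated at 700/well overnight at 37 deg C before compound addition, then a further overnight compound incubation at 37 deg C.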

Measured: Potency

CS(=O)(=O)Nc1ccc(Cc2noc(-c3ccc4[nH]cc(CCN)c4c3)n2)cc1
inactive: [1] > 46 µM | [2] > 46 µM | [3] | [4]

NC[C@H](CP(=O)(O)O)c1ccc(Cl)cc1
inactive: [1] > 46 µM | [2] > 46 µM | [5] | [6] | [3] | [4]

CCC[C@@H]1CC2=CC(=O)CC[C@]2(C)[C@@H]2CC[C@@]3(C)[C@H](CC[C@]3(O)CCC(=O)O)[C@H]12
inactive: [1] > 46 µM | [2] > 46 µM | [5] | [6] | [7] | [3] | [4]

Clc1ccc(C2=CCC[C@H]3CC[C@@H]2N3)cn1
inactive: [1] > 46 µM | [2] > 46 µM | [5] | [7] | [3] | [4]

CN1CCN(C(=O)O[C@@H]2c3nccnc3C(=O)N2c2ccc(Cl)cn2)CC1
inactive: [5] | [6] | [3] | [4]

C[C@@H]1O[C@@H](O[C@H]2C[C@@H](O)[C@]3(CO)[C@@H]4C(CC[C@]3(O)C2)[C@@]2(O)CC[C@H](C3=CC(=O)OC3)[C@@]2(C)C[C@H]4O)[C@H](O)[C@H](O)[C@H]1O (some centres not stated)
inactive: [7] | [3] | [4]

CCOC(OCC)P(=O)(O)CCCN
inactive: [1] > 46 µM | [2] > 46 µM | [5] | [7] | [3] | [4]

CN1[C@@H]2CC[C@H]1CC(O[C@@H](c1ccccc1)c1ccc(Cl)cc1)C2 (some centres not stated)
inactive: [1] > 46 µM | [3] | [4]

CCCCCCCCCOc1ccc2[nH]cc(CCN)c2c1
inactive: [1] > 46 µM | [2] > 46 µM | [6] | [3] | [4]

COC(=O)CN1CN(c2ccccc2)C2(CCN(Cc3ccc4ccccc4c3)CC2)C1=O
inactive: [1] > 46 µM | [2] > 46 µM | [5] | [6] | [3] | [4]

CN(C(=O)Cc1ccccc1)[C@H](CN1CCCC1)c1ccccc1
inactive: [1] > 46 µM | [5] | [7] | [3] | [4]

S=C=Nc1cccc(C2(N3CCCCC3)CCCCC2)c1
inactive: [1] > 46 µM | [5] | [6] | [3] | [4]

Cn1cc(C(=O)C(=O)N[C@H]2CN3CCC2CC3)c2ccccc21
inactive: [1] > 46 µM | [2] > 46 µM | [5] | [7] | [3] | [4]

O=C1Nc2cc(Cl)c(Cl)cc2N2CCNC[C@H]12
inactive: [1] > 46 µM | [2] > 46 µM | [5] | [7] | [3] | [4]
